Measurements as given in the supplement of paper PMC11732987, “Enantioselective OTUD7B fragment discovery through chemoproteomics screening and high-throughput optimisation” (Communications Chemistry, 2025).

Columns and labels:
Assay in all cases: log2 ratio of Biotin-Ahx-Ub-VS probe labelling (fragment/DMSO); higher = less target engagement (more negative = stronger competition), active = hit call of the paper (q ≤ 0.05, log2 ratio ≤ -1)
Settings in all cases: compound concentration: 200 uM; treatment time: 3 h
USP19 = target: T1, USP19 (UniProt O94966)
T1 sequence (whole entry): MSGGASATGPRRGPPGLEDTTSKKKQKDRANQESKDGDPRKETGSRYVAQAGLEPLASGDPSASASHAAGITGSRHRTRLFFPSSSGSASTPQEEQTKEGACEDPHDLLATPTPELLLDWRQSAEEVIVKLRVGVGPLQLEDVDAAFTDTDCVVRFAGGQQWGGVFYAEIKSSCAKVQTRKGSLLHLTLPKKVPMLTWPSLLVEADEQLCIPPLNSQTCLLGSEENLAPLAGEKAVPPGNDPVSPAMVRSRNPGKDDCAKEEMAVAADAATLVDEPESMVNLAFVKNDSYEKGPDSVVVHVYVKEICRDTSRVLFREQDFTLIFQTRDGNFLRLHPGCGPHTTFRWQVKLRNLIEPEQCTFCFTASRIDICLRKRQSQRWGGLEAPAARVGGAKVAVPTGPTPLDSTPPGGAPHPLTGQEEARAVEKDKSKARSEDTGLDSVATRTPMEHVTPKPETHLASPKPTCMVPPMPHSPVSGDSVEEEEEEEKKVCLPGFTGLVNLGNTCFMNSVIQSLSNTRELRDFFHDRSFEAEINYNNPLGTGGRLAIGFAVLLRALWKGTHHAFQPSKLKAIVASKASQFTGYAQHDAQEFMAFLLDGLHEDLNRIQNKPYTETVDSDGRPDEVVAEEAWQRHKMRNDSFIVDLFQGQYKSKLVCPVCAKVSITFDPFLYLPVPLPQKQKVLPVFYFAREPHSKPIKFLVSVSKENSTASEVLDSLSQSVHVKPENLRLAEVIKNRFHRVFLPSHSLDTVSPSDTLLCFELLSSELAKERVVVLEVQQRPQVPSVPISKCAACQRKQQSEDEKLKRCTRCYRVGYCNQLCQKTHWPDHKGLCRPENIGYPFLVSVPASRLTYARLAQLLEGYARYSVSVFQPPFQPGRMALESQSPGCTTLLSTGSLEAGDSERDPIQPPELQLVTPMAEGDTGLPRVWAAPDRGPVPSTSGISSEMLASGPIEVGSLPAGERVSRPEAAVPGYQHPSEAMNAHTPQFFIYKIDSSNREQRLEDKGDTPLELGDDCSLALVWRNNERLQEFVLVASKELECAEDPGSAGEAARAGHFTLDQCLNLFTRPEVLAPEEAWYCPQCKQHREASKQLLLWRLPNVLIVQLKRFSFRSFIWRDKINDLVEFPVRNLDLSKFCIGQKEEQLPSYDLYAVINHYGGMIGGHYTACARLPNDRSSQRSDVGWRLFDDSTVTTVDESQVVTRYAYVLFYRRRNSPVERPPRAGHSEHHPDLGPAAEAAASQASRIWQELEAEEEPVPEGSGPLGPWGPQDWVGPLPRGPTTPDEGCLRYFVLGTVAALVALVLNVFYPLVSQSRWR
Outline: (§1)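 HEK293T lysate, 495 µg per sample in Tris/CHAPS/IGEPAL buffer with protease inhibitors, was treated in triplicate with fragment at 200 µM or vehicle for 3 h and then with Biotin-Ahx-Ub-VS at 0.5 µM final for 1 h. Labelled DUBs were NeutrAvidin-enriched, digested with LysC and trypsin, and run by diaPASEF LC-MS/MS. Spectronaut label-free quantities were global-median-normalised, and values are average log2 fragment/vehicle ratios by unpaired t-test on proteins with ≥2 unique peptides.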

USP22 = target: T2, USP22 (UniProt Q9UPT9)
T2 sequence (whole entry): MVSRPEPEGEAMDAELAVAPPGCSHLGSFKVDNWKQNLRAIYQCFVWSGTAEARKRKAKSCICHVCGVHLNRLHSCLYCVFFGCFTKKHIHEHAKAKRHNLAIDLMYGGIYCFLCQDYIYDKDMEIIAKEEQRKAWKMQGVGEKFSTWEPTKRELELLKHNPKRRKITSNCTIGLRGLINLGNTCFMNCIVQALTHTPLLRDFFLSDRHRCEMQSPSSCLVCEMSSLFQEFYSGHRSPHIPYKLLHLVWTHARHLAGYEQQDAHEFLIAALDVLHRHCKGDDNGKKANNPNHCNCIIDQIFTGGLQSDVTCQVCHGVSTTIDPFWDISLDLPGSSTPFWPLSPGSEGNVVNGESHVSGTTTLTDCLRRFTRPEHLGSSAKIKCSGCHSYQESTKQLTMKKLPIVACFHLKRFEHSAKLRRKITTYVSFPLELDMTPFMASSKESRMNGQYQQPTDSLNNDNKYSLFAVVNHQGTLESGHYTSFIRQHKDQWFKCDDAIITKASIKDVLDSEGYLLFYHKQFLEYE
Outline: as §1

USP24 = USP24 (UniProt Q9UPU5)
USP24, sequence (Q9UPU5 whole entry): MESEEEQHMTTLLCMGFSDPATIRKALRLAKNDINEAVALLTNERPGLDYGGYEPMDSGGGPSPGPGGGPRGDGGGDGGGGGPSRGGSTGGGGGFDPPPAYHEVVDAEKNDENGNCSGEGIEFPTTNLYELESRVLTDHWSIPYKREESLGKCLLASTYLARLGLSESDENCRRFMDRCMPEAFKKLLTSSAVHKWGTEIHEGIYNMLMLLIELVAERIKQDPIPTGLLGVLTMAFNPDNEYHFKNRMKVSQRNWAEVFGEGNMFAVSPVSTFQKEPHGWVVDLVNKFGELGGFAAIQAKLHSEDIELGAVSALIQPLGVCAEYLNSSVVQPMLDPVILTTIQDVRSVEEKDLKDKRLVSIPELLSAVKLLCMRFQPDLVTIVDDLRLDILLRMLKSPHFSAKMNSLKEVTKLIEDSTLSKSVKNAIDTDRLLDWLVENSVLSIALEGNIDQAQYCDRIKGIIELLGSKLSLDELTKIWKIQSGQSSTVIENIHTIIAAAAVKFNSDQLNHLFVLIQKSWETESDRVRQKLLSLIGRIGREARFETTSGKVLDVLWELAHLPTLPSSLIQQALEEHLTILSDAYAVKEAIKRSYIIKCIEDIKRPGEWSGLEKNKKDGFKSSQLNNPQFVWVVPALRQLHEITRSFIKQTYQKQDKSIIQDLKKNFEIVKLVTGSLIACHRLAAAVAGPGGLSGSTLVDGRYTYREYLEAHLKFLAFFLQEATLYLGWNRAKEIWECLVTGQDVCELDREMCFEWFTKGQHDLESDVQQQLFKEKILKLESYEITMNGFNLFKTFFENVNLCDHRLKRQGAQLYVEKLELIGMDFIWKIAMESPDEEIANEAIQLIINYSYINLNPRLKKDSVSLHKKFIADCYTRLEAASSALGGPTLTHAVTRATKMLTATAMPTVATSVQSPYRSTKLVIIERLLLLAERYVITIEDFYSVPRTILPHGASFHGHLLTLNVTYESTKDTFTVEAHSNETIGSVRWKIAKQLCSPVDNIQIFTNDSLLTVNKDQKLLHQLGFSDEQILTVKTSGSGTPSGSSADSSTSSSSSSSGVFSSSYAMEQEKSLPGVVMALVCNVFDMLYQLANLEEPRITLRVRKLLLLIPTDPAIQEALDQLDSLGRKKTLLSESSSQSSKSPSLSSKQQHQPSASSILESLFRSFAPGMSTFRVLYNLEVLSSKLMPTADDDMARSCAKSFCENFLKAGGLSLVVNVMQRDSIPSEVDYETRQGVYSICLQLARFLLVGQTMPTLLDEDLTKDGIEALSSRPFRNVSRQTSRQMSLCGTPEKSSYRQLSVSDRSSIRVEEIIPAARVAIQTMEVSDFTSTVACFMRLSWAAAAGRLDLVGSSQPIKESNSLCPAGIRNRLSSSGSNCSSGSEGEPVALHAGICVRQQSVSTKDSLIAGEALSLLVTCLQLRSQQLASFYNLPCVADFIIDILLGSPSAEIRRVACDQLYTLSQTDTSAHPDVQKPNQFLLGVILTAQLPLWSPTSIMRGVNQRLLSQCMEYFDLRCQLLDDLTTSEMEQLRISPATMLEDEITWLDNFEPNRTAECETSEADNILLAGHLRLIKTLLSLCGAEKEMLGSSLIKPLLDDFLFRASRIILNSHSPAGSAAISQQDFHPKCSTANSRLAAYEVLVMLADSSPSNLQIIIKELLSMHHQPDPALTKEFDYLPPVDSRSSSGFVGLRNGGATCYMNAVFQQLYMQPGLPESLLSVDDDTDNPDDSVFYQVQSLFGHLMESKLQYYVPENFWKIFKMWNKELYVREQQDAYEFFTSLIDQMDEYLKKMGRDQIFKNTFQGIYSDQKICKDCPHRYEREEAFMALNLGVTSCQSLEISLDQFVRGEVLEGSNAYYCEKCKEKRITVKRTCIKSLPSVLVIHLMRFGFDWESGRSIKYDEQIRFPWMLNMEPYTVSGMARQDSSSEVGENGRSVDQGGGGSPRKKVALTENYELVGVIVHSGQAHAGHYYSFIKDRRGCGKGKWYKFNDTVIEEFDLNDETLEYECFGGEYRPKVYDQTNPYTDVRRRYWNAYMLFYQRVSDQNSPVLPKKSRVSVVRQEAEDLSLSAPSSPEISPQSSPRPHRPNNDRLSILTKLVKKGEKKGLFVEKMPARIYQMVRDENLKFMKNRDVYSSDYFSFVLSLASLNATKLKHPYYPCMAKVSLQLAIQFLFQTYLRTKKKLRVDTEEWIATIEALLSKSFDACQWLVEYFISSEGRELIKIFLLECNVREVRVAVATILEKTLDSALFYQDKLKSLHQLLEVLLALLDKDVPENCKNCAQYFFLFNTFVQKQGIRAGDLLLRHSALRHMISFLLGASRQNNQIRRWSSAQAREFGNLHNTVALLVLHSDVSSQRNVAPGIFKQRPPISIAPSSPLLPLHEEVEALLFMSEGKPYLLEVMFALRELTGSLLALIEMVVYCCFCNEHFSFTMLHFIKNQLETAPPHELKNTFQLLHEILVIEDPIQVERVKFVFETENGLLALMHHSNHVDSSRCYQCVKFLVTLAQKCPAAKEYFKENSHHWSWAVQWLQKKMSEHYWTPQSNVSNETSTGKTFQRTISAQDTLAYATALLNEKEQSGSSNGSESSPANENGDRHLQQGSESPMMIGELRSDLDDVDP
Outline: as §1

USP25 = target: T3, USP25 (UniProt Q9UHP3)
T3 sequence (whole entry): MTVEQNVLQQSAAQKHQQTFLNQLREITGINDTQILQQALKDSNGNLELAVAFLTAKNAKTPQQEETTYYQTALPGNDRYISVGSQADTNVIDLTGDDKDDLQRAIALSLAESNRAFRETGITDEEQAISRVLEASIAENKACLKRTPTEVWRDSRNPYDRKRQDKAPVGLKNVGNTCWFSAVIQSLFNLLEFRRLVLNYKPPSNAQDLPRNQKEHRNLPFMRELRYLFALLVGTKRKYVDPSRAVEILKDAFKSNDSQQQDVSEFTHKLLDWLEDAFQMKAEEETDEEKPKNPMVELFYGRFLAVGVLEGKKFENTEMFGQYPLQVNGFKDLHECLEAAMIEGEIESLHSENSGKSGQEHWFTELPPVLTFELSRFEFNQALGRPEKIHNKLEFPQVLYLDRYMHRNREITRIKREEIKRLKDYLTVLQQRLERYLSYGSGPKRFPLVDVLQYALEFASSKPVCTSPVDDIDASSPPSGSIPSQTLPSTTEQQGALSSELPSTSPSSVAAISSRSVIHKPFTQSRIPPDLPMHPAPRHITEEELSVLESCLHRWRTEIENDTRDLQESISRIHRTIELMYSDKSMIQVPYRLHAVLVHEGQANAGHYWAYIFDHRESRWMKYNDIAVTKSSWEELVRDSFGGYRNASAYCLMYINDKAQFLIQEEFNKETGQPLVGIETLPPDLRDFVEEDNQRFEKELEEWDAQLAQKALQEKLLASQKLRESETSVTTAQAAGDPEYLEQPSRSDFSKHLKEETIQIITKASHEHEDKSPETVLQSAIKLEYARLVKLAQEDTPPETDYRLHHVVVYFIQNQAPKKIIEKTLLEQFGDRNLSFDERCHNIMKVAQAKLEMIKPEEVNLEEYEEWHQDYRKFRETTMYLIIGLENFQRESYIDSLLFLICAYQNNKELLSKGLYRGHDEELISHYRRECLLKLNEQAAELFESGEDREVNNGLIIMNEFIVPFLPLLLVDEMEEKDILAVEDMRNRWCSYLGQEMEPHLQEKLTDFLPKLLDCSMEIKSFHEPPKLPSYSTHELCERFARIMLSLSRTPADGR
Outline: as §1

USP28 = target: T4, USP28 (UniProt Q96RU2)
T4 sequence (whole entry): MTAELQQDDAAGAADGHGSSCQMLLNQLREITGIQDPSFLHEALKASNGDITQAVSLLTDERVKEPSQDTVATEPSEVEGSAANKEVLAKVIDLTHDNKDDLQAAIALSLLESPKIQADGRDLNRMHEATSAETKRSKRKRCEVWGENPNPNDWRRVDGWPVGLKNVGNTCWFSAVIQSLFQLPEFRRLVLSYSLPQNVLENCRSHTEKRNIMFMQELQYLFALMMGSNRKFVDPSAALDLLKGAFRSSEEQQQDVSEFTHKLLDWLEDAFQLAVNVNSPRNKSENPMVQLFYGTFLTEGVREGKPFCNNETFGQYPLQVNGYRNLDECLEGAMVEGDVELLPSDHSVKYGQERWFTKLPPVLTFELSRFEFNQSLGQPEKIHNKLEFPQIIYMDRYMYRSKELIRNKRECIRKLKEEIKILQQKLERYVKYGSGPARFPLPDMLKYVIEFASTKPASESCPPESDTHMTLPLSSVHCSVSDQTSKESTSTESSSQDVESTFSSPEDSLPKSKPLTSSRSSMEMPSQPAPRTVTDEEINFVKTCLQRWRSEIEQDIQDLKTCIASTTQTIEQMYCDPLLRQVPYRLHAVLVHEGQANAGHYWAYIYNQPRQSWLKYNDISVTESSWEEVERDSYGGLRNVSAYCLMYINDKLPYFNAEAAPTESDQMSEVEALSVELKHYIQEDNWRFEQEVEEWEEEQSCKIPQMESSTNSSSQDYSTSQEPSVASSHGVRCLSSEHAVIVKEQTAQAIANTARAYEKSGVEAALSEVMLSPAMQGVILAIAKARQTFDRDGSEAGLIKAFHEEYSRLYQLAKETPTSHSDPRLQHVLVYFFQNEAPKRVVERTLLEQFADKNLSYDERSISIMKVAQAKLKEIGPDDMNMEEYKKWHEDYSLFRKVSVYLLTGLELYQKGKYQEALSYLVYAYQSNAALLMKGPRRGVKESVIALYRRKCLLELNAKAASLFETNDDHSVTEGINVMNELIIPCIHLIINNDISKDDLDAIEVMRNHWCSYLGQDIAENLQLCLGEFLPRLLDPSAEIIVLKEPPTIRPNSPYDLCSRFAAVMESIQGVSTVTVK
Outline: as §1

Measured: log2 ratio of Biotin-Ahx-Ub-VS probe labelling

CN(Cc1nc2ccccc2[nH]1)C(=O)CCl.Cl
inactive: USP19 -0.0932 | USP22 0.243 | USP24 -0.721 | USP25 0.0889 | USP28 -0.218
